An excerpt weighted towards active compounds, which were near 19% of everything screened.
TGFb inhibitor: TGF-b pathway inhibition | Potency, µM (doses to about 46.1 µM), for the others: at the highest dose activity, negative = inhibition, hits mostly inhibitors | HepG2 CAGA-GFP TGF-b/SMAD3 reporter, GFP fluorescence, 18 h; TGF-beta stimulated, 500 pg/mL final | AID 588855 | actives 1.2% (n = 410,000); also: potency is read from the fitted curve at half-maximal effect; % is scaled to controls: 0 for no effect and ±100 for the full control effect; nearly all actives have a fitted effect of over 65% in size
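HEPG2 CAGA-GFP, 1000 cells/well; 2 h settle, 37 C; cpd via pin tool; TGF-b 500 pg/mL final; 18 h, 37 C; GFP imaging ex488/em500-530; %Activity normalised to -TGF-b and +DMSO controls; CRC fit, curve class.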
DT40 TDP1 CPT: DT40-hTDP1 cell growth loss with CPT | Potency, µM (highest dose often 46.2 µM), inactives show top-dose activity change, negative = growth inhibition, hits mostly inhibitors | chicken DT40 Tdp1-/-;hTDP1 cells + 20 nM CPT, ATP luminescence, 48 h | actives 12% (n = 420,000) | AID 686979; also: potency is read from the fitted curve at half-maximal effect; % is scaled to controls: 0 for no effect and ±100 for the full control effect; nearly all actives have a fitted effect of over 55% in size
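Chicken DT40 Tdp1-/- cells complemented with human TDP1, 400 cells/well, exposed to compounds plus 20 nM camptothecin for at least 48 h at 37 C; viability read as ATP content by CellTiter-Glo luminescence.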
IL-1B inflam inh: inflammasome signaling inhibition, IL-1 beta readout. THP-1 LPS/ATP IL-1B secretion, AlphaLISA, 16 h; stronger effect = lower value. activity change, % at 57.5 µM. actives 4.7% (n = 360,000). AID 743279; in the data active = activity change below about -50%; inconclusive = mostly about -30% to -49%; also: % is scaled to controls: 0 for no effect and ±100 for the full control effect
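THP-1 cells pretreated 1 hr with compounds (up to 57.5 uM final), then stimulated with LPS (250 ng/mL final) plus ATP (1.25 mM final); secreted IL-1B measured by AlphaLISA after 16 hr, decreased signal indicating inhibition.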
ASM inhibitor: blocks human secretory acid sphingomyelinase. P17405. placental ASM, HMU-PC fluorogenic substrate, 60 min. Potency, µM (highest dose often 57.5 µM), without a hit: top-dose activity change, negative = inhibition, hits mostly inhibitors. actives 0.006% (n = 340,000). AID 504937; also: potency is read from the fitted curve at half-maximal effect
Target sequence (P17405 47-631 limits assumed): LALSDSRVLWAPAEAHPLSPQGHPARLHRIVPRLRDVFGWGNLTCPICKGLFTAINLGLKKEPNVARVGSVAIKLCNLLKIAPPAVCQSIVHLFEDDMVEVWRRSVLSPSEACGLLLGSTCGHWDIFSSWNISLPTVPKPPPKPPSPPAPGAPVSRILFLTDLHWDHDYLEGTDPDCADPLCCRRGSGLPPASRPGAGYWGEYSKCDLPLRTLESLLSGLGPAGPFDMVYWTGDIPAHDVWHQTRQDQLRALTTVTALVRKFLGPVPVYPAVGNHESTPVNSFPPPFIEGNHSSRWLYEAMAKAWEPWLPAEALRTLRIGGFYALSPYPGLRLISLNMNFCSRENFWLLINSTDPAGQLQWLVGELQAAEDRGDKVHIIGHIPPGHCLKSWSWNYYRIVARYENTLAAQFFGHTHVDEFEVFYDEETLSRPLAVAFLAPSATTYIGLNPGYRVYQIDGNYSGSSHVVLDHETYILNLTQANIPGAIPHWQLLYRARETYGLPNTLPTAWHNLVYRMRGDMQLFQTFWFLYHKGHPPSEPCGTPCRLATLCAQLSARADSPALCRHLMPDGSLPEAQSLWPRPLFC
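Human placenta-derived ASM enzyme was preincubated with compound for 10 minutes at room temperature, then given fluorogenic substrate HMU-PC0 (9 uM final) for 60 minutes at 37 °C; a pH 10 stop preceded fluorescence reading at Ex 386/Em 447 nm.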
HepG2 viability: kills HepG2 cells in TGF-b inhibitor counter-screen | HepG2 CAGA-GFP viability, ATP luminescence, 18 h | Potency, µM (titrated, usually from 46.1 µM), for inactives: top-dose activity change, negative = cytotoxicity, actives largely listed as cytotoxic | actives 0.76% (n = 410,000) | AID 588856; also: potency is read from the fitted curve at half-maximal effect
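CellTiter-Glo luminescence gave cytotoxicity after 18 hours at 37 degrees C. The cells were HepG2 CAGA-GFP in 1% FBS DMEM, stimulated with 500 pg/mL TGF-beta after compound addition. %Activity was normalised to no-cell wells (complete cell-killing) and DMSO (no toxicity), and curves were fitted and classified.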
DT40 TDP1 no CPT: qHTS for Inhibitors of human tyrosyl-DNA phosphodiesterase 1 (TDP1): qHTS in cells in absence of CPT. actives 15% (n = 420,000). Potency, µM (series often up to 46.2 µM), for inactives: top-dose activity change, negative = growth inhibition, most hits filed as inhibitors. DT40 Tdp1-/- hTDP1 cells, no CPT, ATP luminescence, 48 h. AID 686978, 2013; also: potency is read from the fitted curve at half-maximal effect; % is scaled to controls: 0 for no effect and ±100 for the full control effect; nearly all actives have a fitted effect of over 55% in size
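No-CPT arm: Tdp1-/-;hTDP1 DT40 cells (400/well) plus compounds, incubated ≥48 hr at 37 °C. Readout CellTiter-Glo luminescence.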
An asterisk follows results filed as active. Unless noted, calls follow the shape of the dose curve; as a rule, active = well fitted curve in the direction sought with a large enough effect; inconclusive = small, poorly fitted or top-dose-only effect, or another doubt; inactive = no such curve, though single readings can be large; an effect the other way counts as inactive or inconclusive.

What do the screens show for `O=C(O)c1ccc(S(=O)(=O)N2CCN(c3ccccn3)CC2)cc1`?
TGFb inhibitor: -3.8%; DT40 TDP1 CPT: 0.5%; IL-1B inflam inh: 17.9; ASM inhibitor: -0.9%; HepG2 viability: -7.4%; DT40 TDP1 no CPT: -14.3%

What do the screens show for `CN(CCc1ccc(Cl)c(Cl)c1)C[C@@H](O)COc1ccc(NS(C)(=O)=O)cc1`?
DT40 TDP1 CPT: inconclusive; DT40 TDP1 no CPT: 23.7µM*

How did CC(C)(C)c1ccc(-n2ncc3c2CCCC3NC(=O)c2csnn2)cc1 (configuration not stated) do in these assays?
TGFb inhibitor: -1.7%; DT40 TDP1 CPT: inconclusive; IL-1B inflam inh: 9.6; ASM inhibitor: -1.8%; HepG2 viability: -15.4%; DT40 TDP1 no CPT: 11.6µM*

How did COc1cc(=O)n2c(c1C(=O)NCc1ccco1)CCN(Cc1ccc3ccccc3c1)CC2 do in these assays?
DT40 TDP1 CPT: -25.9%; DT40 TDP1 no CPT: -16.2%

How did Cc1ccccc1-c1nc(CS(=O)(=O)CC(=O)NCc2ccc(F)cc2)c(C)o1 do in these assays?
TGFb inhibitor: -5.9%; DT40 TDP1 CPT: inconclusive; IL-1B inflam inh: -3.3; ASM inhibitor: 2.5%; HepG2 viability: -12.8%; DT40 TDP1 no CPT: inconclusive

Results for CCN(Cc1ccc(OC)c(F)c1)C(=O)/C=C/c1ccc(S(=O)(=O)N2CCOCC2)cc1 ?
TGFb inhibitor: -26.5%; DT40 TDP1 CPT: inconclusive; IL-1B inflam inh: -11.6; ASM inhibitor: -0.8%; HepG2 viability: -33.6%; DT40 TDP1 no CPT: 23.1µM*

How did Cc1ccc(NC(=O)C2CCN(S(=O)(=O)c3ccc4c(c3)OCCO4)CC2)c(O)c1 do in these assays?
TGFb inhibitor: -3.4%; DT40 TDP1 CPT: -4.1%; IL-1B inflam inh: -7.5; ASM inhibitor: -1.6%; HepG2 viability: -1.9%; DT40 TDP1 no CPT: -15.2%

Results for Cn1nnnc1SCCNC(=O)C1CCC(=O)N(Cc2ccc(Cl)cc2)C1 (configuration not stated) ?
TGFb inhibitor: -35.3%; DT40 TDP1 CPT: -4.0%; IL-1B inflam inh: 9.2; ASM inhibitor: -3.5%; HepG2 viability: -29.1%; DT40 TDP1 no CPT: 6.3%

How did CCOC(=O)c1c(NC(=O)c2ccco2)sc(C(=O)N2CCCC2)c1C do in these assays?
TGFb inhibitor: -10.5%; DT40 TDP1 CPT: inconclusive; IL-1B inflam inh: -13.2; ASM inhibitor: -4.2%; HepG2 viability: -1.4%; DT40 TDP1 no CPT: inconclusive

What do the screens show for `N#Cc1cc2c(nc1SCc1ccccc1)CCC2`?
TGFb inhibitor: -5.9%; DT40 TDP1 CPT: 0.5%; IL-1B inflam inh: 3.5; ASM inhibitor: 2.4%; HepG2 viability: -32.5%; DT40 TDP1 no CPT: -2.5%

How did CN(C(=O)CSc1nc2ccc(NC(=O)c3ccco3)cc2s1)c1ccccc1 do in these assays?
TGFb inhibitor: -7.3%; DT40 TDP1 CPT: 18.4µM*; HepG2 viability: -29.3%; DT40 TDP1 no CPT: 23.1µM*

Results for O=C1NC(=S)NC1=Cc1ccc2c(c1)CCC2 ?
TGFb inhibitor: -4.8%; DT40 TDP1 CPT: 16.4µM*; IL-1B inflam inh: -8.8; ASM inhibitor: -3.1%; HepG2 viability: -14.4%; DT40 TDP1 no CPT: inconclusive

What do the screens show for `CC(=O)Nc1cccc(NC(=O)/C=C/c2ccc(S(=O)(=O)N3CCOCC3)cc2)c1`?
TGFb inhibitor: -12.8%; DT40 TDP1 CPT: inconclusive; IL-1B inflam inh: inconclusive; ASM inhibitor: -4.9%; HepG2 viability: -14.4%; DT40 TDP1 no CPT: -25.4%

How did O=C(NNC(=O)C12CC3CC(CC(C3)C1)C2)c1ccccc1O do in these assays?
TGFb inhibitor: inconclusive; DT40 TDP1 CPT: 8.2µM*; IL-1B inflam inh: 11.0; ASM inhibitor: 0.7%; HepG2 viability: -21.7%; DT40 TDP1 no CPT: 8.2µM*

Assay outcomes from PubChem BioAssay.
